According to ChEMBL document CHEMBL4513146, “CO-ADD screening of Karazin Kharkiv National University (Ukraine) compounds”:
Entries with a potency or affinity are not part of this list.

These molecules were tested on Klebsiella pneumoniae. Settings: Concentration 32 ug.mL-1;; ASSAY_TEST Inhibition of Bacterial Growth; detection method Absorption (OD600); MEDIA CAMHB; plate type 384well; NBS; CORNING #3640; time 18 hr.

Going from `Cc1ccc(Sc2nccn3c(=O)n(CC(=O)Nc4ccccc4Br)nc23)c(C)c1` to `O=C(Cn1nc2c(SC3CCCCC3)nccn2c1=O)Nc1ccccc1Br`, the Inhibition rises from 1.33% to 3.34%.

Compared with `CCc1ccc(N(Cc2ccccc2)S(=O)(=O)c2cccn3cnnc23)cc1`, `CCc1ccc(N(Cc2ccc(Cl)cc2)S(=O)(=O)c2cccn3c(C)nnc23)cc1` is lower in Inhibition: 1.9% for the first, -1.79% for the second.

Compared with `COc1cc(NC(=O)Cn2nc3ccc(SC(C)(C)C)nn3c2=O)cc(OC)c1OC`, `COc1cc(NC(=O)Cn2nc3ccc(-c4ccc(Cl)cc4)nn3c2=O)cc(OC)c1` is lower in Inhibition: 14.77% for the first, 6.35% for the second.

Going from `Cc1cc(C)c(NC(=O)Cn2nc3ccc(-c4ccc(C)c(C)c4)nn3c2=O)c(C)c1` to `COc1ccc(NC(=O)Cn2nc3c4cc(-c5ccc(C)c(C)c5)nn4ccn3c2=O)c(OC)c1`, the Inhibition rises from -8.22% to -0.09%.

Going from `O=S(=O)(c1ccc2nncn2c1)N(Cc1cccc(F)c1)c1cc(F)cc(F)c1` to `CCc1ccc(N(Cc2cc(F)cc(F)c2)S(=O)(=O)c2cccn3c(C)nnc23)cc1`, the Inhibition falls from 12.28% to 2.59%.

Compared with `COc1ccc(-c2cc3c4nn(CC(=O)Nc5ccc(C)cc5)c(=O)n4ccn3n2)cc1`, `COC(=O)c1ccc(NC(=O)Cn2nc3c4cc(-c5ccc(F)cc5)nn4ccn3c2=O)cc1` is higher in Inhibition: 7.98% for the first, 11.64% for the second.

First: Cc1c(Cl)cccc1NC(=O)CSc1nc2ccccc2n2c(C)nnc12
Second: Cc1nnc2c(SCC(=O)Nc3ccc(Br)cc3F)nc3ccccc3n12
The Inhibition of the first is higher: 13.43% for the first, 10.56% for the second.

Going from `CCCCn1c(=O)c2sccc2n2c(=O)n(CC(=O)c3cccc(OC)c3)nc12` to `CCOc1ccc(C(=O)Cn2nc3n(Cc4ccccc4OC)c(=O)c4sccc4n3c2=O)cc1`, the Inhibition falls from 13.89% to 8.36%.

Compared with `O=c1c2sccc2n2c(=O)n(Cc3c(F)cccc3Cl)nc2n1Cc1cccs1`, `O=c1c2nn(Cc3ccccc3F)c(=O)n2ccn1-c1ccccc1` is lower in Inhibition: 11.77% for the first, 4.89% for the second.

First: Cc1nc(-c2ccccc2)cc2nn(CC(=O)Nc3ccc4c(c3)OCO4)c(=O)n12
Second: COc1ccc(NC(=O)Cn2nc3c4cc(-c5ccc(C)c(C)c5)nn4ccn3c2=O)cc1Cl
The Inhibition of the first is lower: 6.91% for the first, 8.4% for the second.

Going from `O=C(CCc1nnc2c3cc(-c4ccc(F)cc4)nn3ccn12)N1CCC(Cc2ccccc2)CC1` to `Cc1ccc(-c2cc3c4nnc(CCC(=O)N5CCN(c6ccccc6F)CC5)n4ccn3n2)cc1C`, the Inhibition rises from 4.22% to 8.56%.

Going from `Cc1ccc(Cn2nc3c(=O)n(-c4cccc(F)c4)ccn3c2=O)cc1` to `O=C(Cn1nc2c(=O)n(-c3ccc(Br)cc3)ccn2c1=O)Nc1ccc(F)cc1F`, the Inhibition rises from 1.12% to 7.12%.

Going from `Cc1cc(C)c(NC(=O)CSc2nnc3ccc(C(=O)Nc4cccc(F)c4)cn23)c(C)c1` to `O=C(CSc1nnc2c(=O)n(-c3ccc(Br)cc3)ccn12)Nc1cccc(F)c1`, the Inhibition rises from 4.12% to 8.72%.

First: Cc1ccc(N(CC(=O)OC(C)(C)C)S(=O)(=O)c2cccn3cnnc23)cc1
Second: Cc1nnc2c(S(=O)(=O)N(Cc3cccc(F)c3)c3ccc(C(C)C)cc3)cccn12
The Inhibition of the first is lower: 9.31% for the first, 9.6% for the second.

First: CCOc1ccccc1NC(=O)Cn1c(=O)c2nnc(C(C)C)n2c2ccccc21
Second: Cc1cccc(Oc2nccn3c(=O)n(CC(=O)Nc4ccccc4C(F)(F)F)nc23)c1C
The Inhibition of the first is lower: 4.41% for the first, 10.49% for the second.

Going from `O=c1n(Cc2cccc(Cl)c2)nc2ccc(-c3ccccc3)nn12` to `CCc1nnc2ccc(S(=O)(=O)N(Cc3ccccc3)c3ccccc3)cn12`, the Inhibition falls from 19.54% to 4.93%.

Compared with `Cc1cc(C)cc(Nc2nc(C)cc3nn(CC(=O)Nc4ccc(F)cc4F)c(=O)n23)c1`, `COc1cccc(CNC(=O)Cn2nc3c4cc(-c5cc(C)ccc5C)nn4ccn3c2=O)c1OC` is lower in Inhibition: 15.5% for the first, 6.77% for the second.

Compared with `CCCCOc1ccc(-c2cc3c4nnc(SCC(=O)Nc5c(C)cccc5C)n4ccn3n2)cc1`, `COc1ccc(-n2ccn3c(SCC(=O)N4CCN(c5ccccc5F)CC4)nnc3c2=O)cc1` is higher in Inhibition: 2.94% for the first, 15.6% for the second.

First: COc1ccccc1N1CCN(C(=O)Cn2nc3c(Sc4cccc(C)c4)nccn3c2=O)CC1
Second: COc1ccc(N2CCN(C(=O)Cn3nc4c(Oc5ccccc5)nccn4c3=O)CC2)cc1
The Inhibition of the first is lower: -0.72% for the first, 15.08% for the second.

Going from `O=C(CSc1nnc2c(=O)n(-c3ccc(F)c(F)c3)ccn12)c1cccc(Cl)c1` to `Cc1ccccc1NC(=O)Cn1nc2ccc(SC3CCCCC3)nn2c1=O`, the Inhibition falls from 12.31% to 2.21%.
